Screens as filed in PubChem BioAssay.
In the library only some 1.4% were active in any assay of this set; here they are far more common.
p53 reactivator – mutant p53 re-activation in reporter cells; H1299 p53-A138V BP100-luciferase reporter, luminescence, 24 h; hit rate 0.063% among 320,000; Potency, µM (titrated, usually from 92.2 µM), inactives show at the top dose activity change, positive = activation, hits mostly activators; AID 504706; further: potency means the concentration at half of the fitted maximal effect; % of control where 0% means no effect; nearly all actives have a fitted effect of over 45% in size
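p53-null H1299 cells stably carrying temperature-sensitive p53-A138V and a BP100-luciferase reporter were pinned with compounds (4-point, 1:5 series) and held 24 hrs at 37 deg C. Luminescence was read 10 min after detection reagent.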
uPA generation – blocks generation of uPA at the cell surface; cell surface uPA generation assay, qHTS; Potency, µM (titrated, usually from 38.3 µM), for inactives: at the top dose activity change, negative = inhibition, usual class: inhibitors; hit rate 0.31% among 330,000; AID 540303; active means well fitted inhibition curve with a large enough effect; inconclusive means small, poorly fitted or top-dose-only effect; inactive means no such curve, though single readings can be large or run the other way; tested in mouse RAW 264.7 cells; further: potency means the concentration at half of the fitted maximal effect; on the % scale 0 is the no-effect control and ±100 the full control effect; nearly all actives have a fitted effect of over 55% in size
BRCA1 expr act – increases BRCA1 expression | hit rate 1.1% among 380,000 | Potency, µM (doses to about 46.1 µM), for the others: at the top dose activation, hits mostly activators | MCF7-BRCA1-FFLuc reporter, luminescence, 48 h; response scale: scaled: vehicle 0%, 10 µM genistein 100%; further: potency means the concentration at half of the fitted maximal effect; nearly all actives have a fitted effect of over 80% in size
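48 h compound treatment of MCF7-BRCA1-FFLuc cells (phenol-red free MEM, 37 °C), then 15 min with luciferase substrate and luminescence imaging.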
IL-2 act – IL-2 activation; IL-2 activation reporter assay, cell-based qHTS; stimulated with anti-CD3/CD4/CD28 beads; in transgenic mouse T cells; activation, % (series mostly up to about 46 µM); hit rate 0.065% among 360,000; in the data active means activation above about 50%; inconclusive means mostly about 30% to 49%; further: 0% is about no effect
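Readout is EGFP and DsRed signal by fluorescent plate cytometry after 18 h at 37 degrees C. Transgenic mouse T cells (750/well) received compound for 60 min before bead stimulation (anti-CD3, anti-CD4, anti-CD28); memory T cells served as non-tolerant control.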
TCR activator – activators of T cell receptors. primary human leukocytes, anti-CD3, IL-2 HTRF, 48 h. Potency, µM (titrated, usually from 9.22 µM), without a hit: top-dose activation of IL-2 secretion, actives largely listed as activators. 330,000 tested, under 10 active; further: % of control where 0% means no effect
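48 hr co-incubation of compounds, a-CD3 beads and primary human leukocytes; IL-2 quantified homogeneously by HTRF with anti-IL-2 K and d2 conjugates.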
Numbers without * were called inactive; u = inconclusive; x = not tested or not shown; [ ] = remark or other dose. Unless noted, the call rests on the fitted dose curve; in most records, active means well fitted curve in the direction sought with a large enough effect; inconclusive means small, poorly fitted or top-dose-only effect, or another doubt; inactive means no such curve, though single readings can be large; an effect the other way counts as inactive or inconclusive.

SMILES	p53 reactivator	uPA generation	BRCA1 expr act	IL-2 act	TCR activator
O=C(O)c1ccc(N/N=C/c2cccc3nccnc23)cc1	8%	-11%	13µM*	1	9%
O=C(NCCc1c[nH]c2ccccc12)C(=O)Nc1ccccc1	u	u	11µM*	-4	3%
Cn1ccnc1SCC(=O)Nc1cc(Cl)ccc1Cl	x	x	15%	x	x
CCCCCCn1cnc2c(oc3nc4c(cc32)CCCC4)c1=O	u	-9%	3.5µM*	-1	0%[46.1 µM]
C/C(=N/NC(=O)c1cccc(N2CCCC2=O)c1)c1ccncc1	15%	2%	8.9µM*	0	-2%
CCc1nn(Cc2c(C)cc(C)cc2C)c(=O)c2cc3cc(C)ccc3n12	x	x	11%	x	x
CCn1cc(C=C2C(=O)c3ccccc3C2=O)c2ccccc21	-1%	6%	-20%	108*	-3%[46.1 µM]
COc1cccc(/C=C/C(=O)Oc2ccc(C(=O)c3ccc(F)cc3)cc2)c1	14%	-2%	10%	-1	0%[46.1 µM]
O=C(O)/C=C/C(=O)Nc1ccccc1C(=O)OCC(=O)c1ccc2c(c1)OCCO2	-6%	-15%	8%	-2	-10%
COc1ccc(NC(=O)Cn2c(=O)n(-c3ccc(OC)cc3)c(=O)c3sc4ccccc4c32)cc1	x	x	2%	x	x
CC(C)OCCCNC(=O)Cc1ccc(NC(=O)N2CCCCc3ccccc32)cc1	x	x	-1%	x	x
COc1ccc(C(=O)CC(=O)c2ccccc2O)cc1OC	1%	-6%	13µM*	0	-2%
C/C=C/c1ccc(OCC(=O)OCc2csc(Nc3ccc(C)cc3)n2)c(OC)c1	u	1%	11µM*	-1	11%[46.1 µM]
Cc1ccc2nc(-c3ccc(N4C(=NC(=O)CCC(=O)O)SC5CS(=O)(=O)CC54)cc3)sc2c1 (centres undefined)	u	3%	5.6µM*	0	-7%[46.1 µM]
Cc1cccc(-n2cnc(C(=O)O)c2)n1	-4%	8%	-2%	-1	-6%
O=C(Nc1ccc(Cl)cc1)N1CC=CCC1	u	-2%	7.9µM*	0	1%
Cc1ccc(C(NC(=O)CN2C(=O)NC3(CCCC3)C2=O)c2ccccc2)cc1 (centres undefined)	-6%	2%	-16%	1	0%
C=CCn1cc(/C=N/Nc2nc3ccccc3[nH]2)c2ccccc21	32µM*	-3%	-46%	-6	-4%[46.1 µM]
O=C1[C@@H]2Cc3c([nH]c4ccccc34)C(c3cccc([N+](=O)[O-])c3)N2C(=O)CN1CCCO (some centres undefined)	-3%	-12%	0%	-2	-11%
O=C(CN1C(=O)C2(SCC(=O)N2c2cccc(Cl)c2)c2ccccc21)NCCc1ccccc1 (centres undefined)	x	x	-22%	x	x
COc1ccccc1OC(C)C(=O)Nc1ccc(-c2nc3ccccc3s2)cc1 (centres undefined)	x	x	80%	x	x
CC(C)CCOC(=O)C[N+](C)(C)CCOC1CC2CCC1(C)C2(C)C (centres undefined)	1%	10µM*	-33%	-1	-1%
Cc1nnc(-c2ccc(N3CCCCCC3)c([N+](=O)[O-])c2)o1	8%	8%	22µM*	2	4%
Cc1cccc(-n2cnc(C(=O)NC3CCCCCC3)c2)n1	20%	-4%	10µM*	-2	11%
OC1CCN(C(=S)NCCc2ccccc2)CC1	-1%	0%	24%	-1	4%
SMILES	p53 reactivator	uPA generation	BRCA1 expr act	IL-2 act	TCR activator
Cc1ccc(C(=O)N/N=C2\CCc3ccccc32)c(C)c1	x	-6%	u	-5	6%[46.1 µM]
O=C(c1ccc2c3n(nc2c1)-c1ccccc1CO3)N1CCOCC1	17%	7.1µM*	u	1	-2%
C/C(=C\C(=O)c1ccc(Cl)cc1)Nc1ccc(N2CCOCC2)cc1	3%	1%	22%	2	4%
CCOc1ccccc1Nc1nc2ccccc2nc1NS(=O)(=O)c1ccc(Cl)cc1	x	x	-3%	x	x
Cc1ccc(NCc2nc3ccccc3n2C)cc1C	u	-2%	7.9µM*	0	x
Cc1nc(NC(=O)c2oc3ccccc3c2C)sc1C(=O)N(C)C	17%	x	13µM*	-4	4%[46.1 µM]
CCc1nc(SCc2ccc(Br)cc2)n[nH]1	19%	-5%	10µM*	-3	-3%
CCN(CC)/[N+]([O-])=N/OCOC(=O)C(C)c1ccc2cc(OC(C)=O)ccc2c1 (centres undefined)	x	x	-4%	x	x
O=C(N/N=C1/CCc2ccccc21)C1CC1	6%	5%	18%	-2	0%
O=C(c1cnn(-c2ccccc2)c1)c1ccccc1O	x	2%	u	-4	-3%[46.1 µM]
Cc1ccc(NC(=O)c2ccc(OC(=O)COc3ccc(Cl)cc3C)cc2)cc1	u	-4%	u	10	5%[46.1 µM]
COc1ccc(C2CC2/C(=N/OC(=O)c2cccs2)c2ccccc2)cc1 (centres undefined)	u	-1%	7.1µM*	-1	2%
CC(C)NC(=O)c1ccc2c3n(nc2c1)-c1ccc(Cl)cc1CO3	u	u	u	-1	8%
O=C(O)c1cnn(-c2nc(-c3ccc(Cl)cc3)cs2)c1C(F)(F)F	u	2%	4.5µM*	0	-16%
Nc1nnc(-c2ccc(Cl)cc2Cl)s1	5%	-2%	10µM*	3	-3%
CCOC(=O)c1c(Nc2cc(C)cc(C)c2)nnc(-c2ccccc2)c1-c1ccccc1	x	x	-37%	x	x
Cc1cc(C)c(NC(=O)Cn2c(=O)n(CC3CCCO3)c(=O)c3ccccc32)c(C)c1 (centres undefined)	x	x	3%	x	x
CC(=O)N1N=C(c2ccc(NS(=O)(=O)c3ccccc3)cc2)CC1c1ccco1 (centres undefined)	-10%	0.71µM*	-19%	1	9%
Oc1[nH]c2ccccc2c1N=Nc1ccccc1F	u	2%	12%	0	-6%[46.1 µM]
COc1cc(OC)cc(-c2noc(-c3csc([C@H]4C[C@H](O)[C@@H](CO)O4)n3)n2)c1	x	x	3.2µM*	0	x
COc1ccc(C(CNC(=O)c2oc3ccc(OC)cc3c2C)N2CCCC2)cc1 (centres undefined)	-7%	-7%	-44%	-7	-2%
COc1ccc(/C=C2\SC(=S)N(CCCC(=O)Nc3ccc(C(=O)O)cc3)C2=O)cc1OC	-14%	0%	-65%	-4	-2%
